Data reported in ChEMBL document CHEMBL1961873, “Compounds: GSK PKIS; Assays: Nanosyn kinase panel” (2012).

What was measured:
[1] = molecular target: T1, Tyrosine-protein kinase receptor TYRO3 (Homo sapiens) (UniProt Q06418); conditions: at 1 µM
T1 sequence (whole entry): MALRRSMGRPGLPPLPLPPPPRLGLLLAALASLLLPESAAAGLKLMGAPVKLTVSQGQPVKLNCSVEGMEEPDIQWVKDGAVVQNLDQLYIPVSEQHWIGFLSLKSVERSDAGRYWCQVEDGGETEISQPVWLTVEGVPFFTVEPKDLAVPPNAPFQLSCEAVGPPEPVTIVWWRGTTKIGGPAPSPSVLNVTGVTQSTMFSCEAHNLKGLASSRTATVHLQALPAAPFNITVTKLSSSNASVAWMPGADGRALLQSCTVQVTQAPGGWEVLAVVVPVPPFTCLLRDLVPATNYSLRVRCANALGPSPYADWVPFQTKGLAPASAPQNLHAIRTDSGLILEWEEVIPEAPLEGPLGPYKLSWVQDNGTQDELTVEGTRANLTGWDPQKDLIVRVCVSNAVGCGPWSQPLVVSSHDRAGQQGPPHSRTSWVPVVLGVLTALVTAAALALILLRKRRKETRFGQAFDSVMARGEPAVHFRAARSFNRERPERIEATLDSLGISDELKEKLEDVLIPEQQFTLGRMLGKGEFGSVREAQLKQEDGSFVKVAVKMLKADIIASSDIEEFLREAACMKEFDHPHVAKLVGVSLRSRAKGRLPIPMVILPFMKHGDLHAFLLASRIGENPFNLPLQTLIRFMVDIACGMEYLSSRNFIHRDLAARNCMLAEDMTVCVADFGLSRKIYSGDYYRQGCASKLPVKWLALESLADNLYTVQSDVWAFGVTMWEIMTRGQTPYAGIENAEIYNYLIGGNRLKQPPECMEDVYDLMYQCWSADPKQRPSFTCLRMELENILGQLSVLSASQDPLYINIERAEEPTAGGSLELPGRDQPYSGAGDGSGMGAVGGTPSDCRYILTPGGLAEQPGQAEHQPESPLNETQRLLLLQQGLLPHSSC

[2] = molecular target: Tyrosine-protein kinase Yes (Homo sapiens) (UniProt P07947); conditions: at 0.1 µM
[3] = molecular target: Tyrosine-protein kinase Yes (Homo sapiens) (UniProt P07947); conditions: at 1 µM
[4] = molecular target: T2, Tyrosine-protein kinase ZAP-70 (Homo sapiens) (UniProt P43403); conditions: at 0.1 µM
T2 sequence (whole entry): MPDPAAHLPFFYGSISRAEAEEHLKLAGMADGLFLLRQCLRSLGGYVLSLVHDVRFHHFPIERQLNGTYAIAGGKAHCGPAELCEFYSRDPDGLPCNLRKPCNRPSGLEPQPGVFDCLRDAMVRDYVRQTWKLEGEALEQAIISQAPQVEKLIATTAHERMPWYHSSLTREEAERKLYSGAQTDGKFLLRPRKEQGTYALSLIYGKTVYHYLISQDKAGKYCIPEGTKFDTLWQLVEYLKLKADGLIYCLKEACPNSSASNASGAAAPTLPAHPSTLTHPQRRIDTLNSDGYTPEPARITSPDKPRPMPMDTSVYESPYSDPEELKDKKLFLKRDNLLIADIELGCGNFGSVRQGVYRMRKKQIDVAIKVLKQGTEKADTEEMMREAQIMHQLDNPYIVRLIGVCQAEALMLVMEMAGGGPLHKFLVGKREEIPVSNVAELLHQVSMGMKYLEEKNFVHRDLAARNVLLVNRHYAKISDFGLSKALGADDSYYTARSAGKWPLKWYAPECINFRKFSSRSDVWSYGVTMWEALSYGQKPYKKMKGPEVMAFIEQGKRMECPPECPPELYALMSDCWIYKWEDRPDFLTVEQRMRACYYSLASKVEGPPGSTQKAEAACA

[5] = molecular target: T2, Tyrosine-protein kinase ZAP-70 (Homo sapiens); conditions: at 1 µM
[6] = molecular target: Serine/threonine-protein kinase B-raf (Homo sapiens) (UniProt P15056); conditions: at 0.1 µM
[7] = molecular target: Serine/threonine-protein kinase B-raf (Homo sapiens) (UniProt P15056); conditions: at 1 µM
[8] = test system: Serine/threonine-protein kinase B-raf (Homo sapiens), P15056 [V600E]; conditions: at 0.1 µM
[9] = test system: Serine/threonine-protein kinase B-raf (Homo sapiens), P15056 [V600E]; conditions: at 1 µM
[10] = molecular target: RAF proto-oncogene serine/threonine-protein kinase (Homo sapiens) (UniProt P04049); conditions: at 0.1 µM;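 note: values are mean CRAF kinase inhibition from profiling of the GSK Published Kinase Inhibitor Set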
Sequence of RAF proto-oncogene serine/threonine-protein kinase (Homo sapiens) (P04049 whole entry): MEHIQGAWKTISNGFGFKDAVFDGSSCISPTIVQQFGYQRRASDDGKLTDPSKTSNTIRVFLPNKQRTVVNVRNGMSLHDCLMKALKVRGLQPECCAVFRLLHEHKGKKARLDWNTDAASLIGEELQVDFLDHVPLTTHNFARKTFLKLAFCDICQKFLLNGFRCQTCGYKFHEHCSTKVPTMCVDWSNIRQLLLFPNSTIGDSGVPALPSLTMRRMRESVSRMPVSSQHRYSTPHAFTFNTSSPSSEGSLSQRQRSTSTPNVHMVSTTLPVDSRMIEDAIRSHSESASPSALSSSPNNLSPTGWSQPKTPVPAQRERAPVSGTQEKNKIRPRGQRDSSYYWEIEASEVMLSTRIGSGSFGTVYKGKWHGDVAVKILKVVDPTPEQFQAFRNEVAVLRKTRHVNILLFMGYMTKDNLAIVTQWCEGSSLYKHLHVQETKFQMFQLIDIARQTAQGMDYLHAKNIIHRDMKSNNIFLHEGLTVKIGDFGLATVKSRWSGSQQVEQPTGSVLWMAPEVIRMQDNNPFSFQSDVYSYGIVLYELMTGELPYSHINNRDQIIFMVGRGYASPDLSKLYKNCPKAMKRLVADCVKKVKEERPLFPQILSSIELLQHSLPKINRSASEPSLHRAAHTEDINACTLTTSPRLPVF

Sequence of Serine/threonine-protein kinase B-raf (Homo sapiens), P15056 [V600E] (P15056 whole entry V600E): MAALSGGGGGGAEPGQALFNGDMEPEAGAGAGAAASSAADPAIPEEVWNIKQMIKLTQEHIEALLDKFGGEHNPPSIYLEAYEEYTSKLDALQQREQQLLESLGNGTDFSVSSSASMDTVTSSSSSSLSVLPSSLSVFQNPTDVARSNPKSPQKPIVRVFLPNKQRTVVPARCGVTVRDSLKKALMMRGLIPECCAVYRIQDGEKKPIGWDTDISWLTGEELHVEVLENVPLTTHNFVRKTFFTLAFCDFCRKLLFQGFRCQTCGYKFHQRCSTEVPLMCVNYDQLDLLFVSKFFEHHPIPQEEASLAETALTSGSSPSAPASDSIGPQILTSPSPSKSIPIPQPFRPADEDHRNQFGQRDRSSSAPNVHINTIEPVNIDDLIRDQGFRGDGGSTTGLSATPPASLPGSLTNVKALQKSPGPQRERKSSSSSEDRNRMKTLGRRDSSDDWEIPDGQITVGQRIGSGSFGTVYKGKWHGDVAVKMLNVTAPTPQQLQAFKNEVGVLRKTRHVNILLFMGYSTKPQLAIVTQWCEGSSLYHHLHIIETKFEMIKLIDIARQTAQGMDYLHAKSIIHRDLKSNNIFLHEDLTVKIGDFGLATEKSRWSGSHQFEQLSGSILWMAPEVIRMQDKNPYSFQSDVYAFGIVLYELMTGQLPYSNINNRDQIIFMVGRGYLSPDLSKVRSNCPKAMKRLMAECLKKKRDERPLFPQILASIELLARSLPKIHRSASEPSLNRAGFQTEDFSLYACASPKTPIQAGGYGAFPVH
Sequence of Tyrosine-protein kinase Yes (Homo sapiens) (P07947 2-543 limits assumed): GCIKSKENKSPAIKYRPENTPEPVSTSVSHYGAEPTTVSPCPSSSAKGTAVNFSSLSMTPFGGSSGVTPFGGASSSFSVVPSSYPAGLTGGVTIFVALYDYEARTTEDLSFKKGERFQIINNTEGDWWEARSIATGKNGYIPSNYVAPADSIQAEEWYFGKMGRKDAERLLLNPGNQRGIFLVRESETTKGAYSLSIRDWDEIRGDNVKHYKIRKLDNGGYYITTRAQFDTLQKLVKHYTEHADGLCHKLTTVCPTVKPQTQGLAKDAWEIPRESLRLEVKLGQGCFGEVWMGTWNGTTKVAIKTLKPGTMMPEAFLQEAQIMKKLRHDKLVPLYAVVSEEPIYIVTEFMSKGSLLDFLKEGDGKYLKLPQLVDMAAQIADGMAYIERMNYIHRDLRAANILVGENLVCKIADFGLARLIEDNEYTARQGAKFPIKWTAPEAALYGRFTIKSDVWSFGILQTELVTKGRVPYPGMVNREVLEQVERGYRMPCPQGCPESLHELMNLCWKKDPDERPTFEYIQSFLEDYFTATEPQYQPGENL
Sequence of Serine/threonine-protein kinase B-raf (Homo sapiens) (P15056 whole entry): as the sequence (P15056 whole entry V600E) above, with E600V counted along it

Structure (SMILES): CCn1c(-c2nonc2N)nc2c(C#CCN)ncc(OCCCN)c21
- inhibition [1]: 3.68%
- inhibition [2]: 0.61%
- inhibition [3]: 3.6%
- inhibition [4]: 2.74%
- inhibition [5]: 2.46%
- inhibition [6]: -4.66%
- inhibition [7]: -4.6%
- inhibition [8]: -5.05%
- inhibition [9]: -3.78%
- inhibition [10]: 2.59%

Structure (SMILES): COc1cc2c(cc1Nc1nc(Nc3ccsc3C(N)=O)c3cc[nH]c3n1)N(C(=O)CN(C)C)CCC2
- inhibition [2]: 1.43%
- inhibition [3]: 2.18%
- inhibition [4]: -0.11%
- inhibition [5]: 1.86%
- inhibition [6]: -0.02%
- inhibition [7]: 1.67%
- inhibition [8]: 0.32%
- inhibition [9]: 0.47%
- inhibition [10]: -0.98%

Structure (SMILES): COc1cc(C=NNc2ncnc3c2cnn3Cc2ccccc2)ccc1O
- inhibition [1]: 7.59%
- inhibition [2]: 14.6%
- inhibition [3]: 30%
- inhibition [4]: 2.67%
- inhibition [5]: 1.13%
- inhibition [6]: -5.44%
- inhibition [7]: -5.52%
- inhibition [8]: -5.58%
- inhibition [9]: -4.22%
- inhibition [10]: -0.2%

Structure (SMILES): Nc1nonc1-c1nc2cnccc2n1C1CCCCC1
- inhibition [1]: -0.87%
- inhibition [2]: 1.72%
- inhibition [3]: 3.33%
- inhibition [4]: -2%
- inhibition [5]: -0.79%
- inhibition [6]: -2.13%
- inhibition [7]: 4.56%
- inhibition [8]: -1.6%
- inhibition [9]: 5.12%
- inhibition [10]: 2.21%

Structure (SMILES): CCn1c(-c2nonc2N)nc2c(C#CC(C)(C)O)ncc(OCC3CCNCC3)c21
- inhibition [1]: 3.34%
- inhibition [2]: 2.71%
- inhibition [3]: 6.72%
- inhibition [4]: -3.36%
- inhibition [5]: -3.17%
- inhibition [6]: 4.38%
- inhibition [7]: 2.78%
- inhibition [8]: 4.23%
- inhibition [9]: 2.64%
- inhibition [10]: 3.07%

Structure (SMILES): NS(=O)(=O)c1ccc(-c2ccc3c(NC(=O)C4CC4)n[nH]c3c2)cc1
- inhibition [1]: 13%
- inhibition [2]: 0.69%
- inhibition [3]: 2.38%
- inhibition [4]: 0.78%
- inhibition [5]: 0.22%
- inhibition [6]: 2.45%
- inhibition [7]: 5.35%
- inhibition [8]: 2.03%
- inhibition [9]: 3.48%
- inhibition [10]: 4.2%

Structure (SMILES): NS(=O)(=O)c1ccc(N/C=C2\C(=O)Nc3ccc4ncsc4c32)cc1
- inhibition [1]: 24.1%
- inhibition [2]: 2.73%
- inhibition [3]: 26.7%
- inhibition [4]: -5.22%
- inhibition [5]: 5.97%
- inhibition [6]: 11%
- inhibition [7]: 41%
- inhibition [8]: 9.06%
- inhibition [9]: 37.5%
- inhibition [10]: -1.4%

Structure (SMILES): CCn1c(-c2nonc2N)nc2c(C#CC(C)(C)O)nc(O[C@@H](CN)c3ccccc3)cc21
- inhibition [1]: 6.97%
- inhibition [2]: 2.89%
- inhibition [3]: 23.8%
- inhibition [4]: 0.99%
- inhibition [5]: 1.24%
- inhibition [6]: -0.9%
- inhibition [7]: 5.48%
- inhibition [8]: -1.97%
- inhibition [9]: 6.51%
- inhibition [10]: -3.13%

Structure (SMILES): Cc1cc(-c2ccco2)cc(C)c1/C=C/c1cncc(-c2nn[nH]n2)c1
- inhibition [1]: 0.02%
- inhibition [2]: 1.68%
- inhibition [3]: 6.08%
- inhibition [4]: -1.84%
- inhibition [5]: 0.77%
- inhibition [6]: 1.61%
- inhibition [7]: 1.61%
- inhibition [8]: 1.63%
- inhibition [9]: 3%
- inhibition [10]: -1.69%

Structure (SMILES): Fc1ccc(-c2ncn(C3CCNCC3)c2-c2ccnc(Oc3ccccc3)n2)cc1
- inhibition [1]: 0.47%
- inhibition [2]: 1.72%
- inhibition [3]: -0.9%
- inhibition [4]: -4.16%
- inhibition [5]: -3.08%
- inhibition [6]: 2.53%
- inhibition [7]: 4.3%
- inhibition [8]: 2.57%
- inhibition [9]: 4.15%
- inhibition [10]: -1.35%

Structure (SMILES): COc1cccc(-n2ncc3c(N/N=C/c4ccncc4)ncnc32)c1
- inhibition [1]: 41.6%
- inhibition [2]: 26.7%
- inhibition [3]: 73%
- inhibition [4]: 2.84%
- inhibition [5]: 3.98%
- inhibition [6]: 10.3%
- inhibition [7]: 21.5%
- inhibition [8]: 11%
- inhibition [9]: 23.1%
- inhibition [10]: -6.75%

Structure (SMILES): CCn1c(-c2nonc2N)nc2c(C#CC(C)(C)O)ncc(OC[C@@H]3CCCN3)c21
- inhibition [1]: 1.75%
- inhibition [2]: -0.57%
- inhibition [3]: 2.07%
- inhibition [5]: -0.24%
- inhibition [6]: 0.45%
- inhibition [7]: 0.01%
- inhibition [8]: 0.87%
- inhibition [9]: 0.05%
- inhibition [10]: 3.13%

Structure (SMILES): NC(=O)c1sc(-n2cnc3cc(C(F)(F)F)ccc32)cc1OCc1ccccc1Br
- inhibition [1]: 2.02%
- inhibition [2]: 2.56%
- inhibition [3]: 3.46%
- inhibition [4]: -0.71%
- inhibition [5]: 1.87%
- inhibition [6]: 3.64%
- inhibition [7]: 2.26%
- inhibition [8]: 1.31%
- inhibition [9]: 2.01%
- inhibition [10]: 1.82%

Structure (SMILES): COc1cccc(COc2cc(-n3cnc4ccccc43)sc2C(N)=O)c1
- inhibition [1]: -0.77%
- inhibition [2]: 0.89%
- inhibition [3]: 1.25%
- inhibition [4]: -1.78%
- inhibition [5]: 0.73%
- inhibition [6]: -0.39%
- inhibition [7]: 1.18%
- inhibition [8]: 0.3%
- inhibition [9]: 1.75%
- inhibition [10]: 2.33%
